DAX1 inh-1: DAX1 (NR0B1) inhibitors, primary screen, cell-based, HEK293, Gal4-DAX1, luciferase luminescence; inhibition, % at 6.75 µM; 340,000 compounds, 0.99% hits; AID 504766, 2011; HEK293 Gal4-DAX1 luciferase reporter;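 active = inhibition above the mean over all tested compounds plus 3 SD, cut at about 4.2% in these data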;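 also: 0% = DAX1-transfected cells with DMSO and 100% = empty-vector control cells with DMSO; inhibition shows as a rise in luminescence from relieved DAX1 repression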
Target sequence (P51843 207-470 limits assumed): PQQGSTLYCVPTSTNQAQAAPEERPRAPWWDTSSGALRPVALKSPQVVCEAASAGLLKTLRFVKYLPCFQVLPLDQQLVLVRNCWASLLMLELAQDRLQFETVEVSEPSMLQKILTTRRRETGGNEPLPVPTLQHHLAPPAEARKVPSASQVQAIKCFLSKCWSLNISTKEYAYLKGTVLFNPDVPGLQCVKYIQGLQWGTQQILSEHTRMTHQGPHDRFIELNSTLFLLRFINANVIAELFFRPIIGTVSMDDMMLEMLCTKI
DAX1 inh-2: DAX1 (NR0B1) inhibitors on StAR promoter, primary screen, cell-based, luminescence, SF-1 (NR5A1), full-length DAX-1; HEK293T StAR-luciferase reporter, SF-1/DAX-1 repression relief; inhibition, % at 6.8 µM; 370,000 compounds, 1.1% hits;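 active = inhibition above the mean over all tested compounds plus 3 SD, cut at about 3.6% in these data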;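 also: 0% = DAX-1 cells with DMSO and 100% = cells lacking DAX-1 with DMSO; higher inhibition means more luminescence from relief of DAX-1 repression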
hgDAF12 agonist: H. glycines DAF-12 receptor agonists, primary screen, cell-based, luminescence, HEK293, GAL4 fusion, UAS-luciferase; HEK293 GAL4-hgDAF12 UAS-luciferase reporter, agonist luminescence; normalized to butyrate control; activation, % at 6.8 µM; Nuclear hormone receptor DAF-12 (Heterodera glycines), GAL4 fusion; AID 687014, 2013; 370,000 compounds, 1.8% hits;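 active = activation above a cutoff set at the mean of all screened compounds plus 3 SD, cut at about 10% in these data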;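 also: 0% = DMSO wells and 100% = sodium butyrate wells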
hcDAF-12 act: H. contortus DAF-12 nuclear receptor activators, primary screen, cell-based, luminescence, HEK293, lit1-tk-luc reporter. HEK293 hcDAF-12 lit1-tk-luc reporter; 0% DMSO, 100% Δ7-dafachronic acid. activation, % at 6.8 µM. 370,000 compounds, 1.4% hits;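 active = activation above the mean of all tested compounds plus 3 SD, cut at about 5.5% in these data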;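 also: 100% = response to 3 µM Δ7-dafachronic acid high control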
ssDAF-12 act: S. stercoralis DAF-12 nuclear receptor activators, primary screen, cell-based, luminescence, HEK293, GRIP1 co-expression, lit1-tk-luc. Nuclear hormone receptor DAF-12 (Strongyloides stercoralis). HEK293 ssDAF-12/GRIP1 lit1-tk-luc reporter; % of 3 µM dafachronic acid response. activation, % at 6.8 µM. 370,000 compounds, 1% hits. AID 652126, 2013;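 active = activation above the mean over all tested compounds plus 3 SD, cut at about 0.9% in these data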;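 also: 0% = DMSO-only wells and 100% = 3 µM delta7-dafachronic acid wells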
* hit, by the source's call. Rows were chosen to be rich in hits. Some 4.1% of all compounds tested hit in one or more screens of this group.

Results for Cc1cc(NC(=O)c2ccccc2[N+](=O)[O-])ccc1Br ?
DAX1 inh-1: 4.8*; DAX1 inh-2: 0.2; hgDAF12 agonist: 6.2; hcDAF-12 act: -1.2; ssDAF-12 act: -0.3

What do the screens show for `Cc1ccc(C(=O)NC(=S)Nc2ccccc2N2CCCC2)cc1[N+](=O)[O-]`?
DAX1 inh-1: 1.0; DAX1 inh-2: -0.5; hgDAF12 agonist: -0.6; hcDAF-12 act: 1.5; ssDAF-12 act: 1.4*

Results for Cc1occc1C(=O)Nc1ccc(S(N)(=O)=O)cc1 ?
DAX1 inh-1: 5.6*; DAX1 inh-2: 0.9; hgDAF12 agonist: -1.2; hcDAF-12 act: -0.7; ssDAF-12 act: -1.7

Results for C(=N\N=C\c1cccnc1)/c1cccnc1 ?
DAX1 inh-1: 0.4

What do the screens show for `O=C(CSc1cccs1)Nc1ccc(Cl)cc1`?
DAX1 inh-1: 4.9*; DAX1 inh-2: 0.5; hgDAF12 agonist: 3.9; hcDAF-12 act: 1.9; ssDAF-12 act: -1.0

Results for O=C(c1ccccc1)c1ccc2nc[nH]c2c1 ?
DAX1 inh-1: -0.2; DAX1 inh-2: 1.1; hgDAF12 agonist: 6.7; hcDAF-12 act: 6.3*; ssDAF-12 act: 0.5

Results for COC1OC(CO)C(N(C)C(C)=O)C1O (configuration not stated) ?
DAX1 inh-1: 4.8*; DAX1 inh-2: -0.3; hgDAF12 agonist: 0.4; hcDAF-12 act: -3.1; ssDAF-12 act: -1.0

How did O=C(/C=C/c1ccco1)Nc1nnc(-c2ccco2)s1 do in these assays?
DAX1 inh-1: 1.1; DAX1 inh-2: 0.8; hgDAF12 agonist: 3.1; hcDAF-12 act: 0.4; ssDAF-12 act: -0.3

What do the screens show for `CCOC(=O)N1CCN(C(=O)c2cc(COc3ccc(F)cc3F)on2)CC1`?
DAX1 inh-1: -0.5; DAX1 inh-2: 0.6; hgDAF12 agonist: 2.5; hcDAF-12 act: -1.0; ssDAF-12 act: -0.6

Results for COc1ccc(/C=N/NC(=O)c2ccc3c(c2)OCO3)cc1 ?
DAX1 inh-1: 1.5; DAX1 inh-2: 0.1; hgDAF12 agonist: 2.9; hcDAF-12 act: -0.4; ssDAF-12 act: -0.9

What do the screens show for `Cc1ccn2c(Nc3ccc4c(c3)OCO4)c(-c3ccccn3)nc2c1`?
DAX1 inh-1: -2.4; DAX1 inh-2: 1.4; hgDAF12 agonist: 0.0; hcDAF-12 act: 6.0*; ssDAF-12 act: -0.5

What do the screens show for `COC(=O)CN(Cc1cn(Cc2ccccc2)nn1)S(=O)(=O)c1ccccc1Br`?
DAX1 inh-2: -0.9; hgDAF12 agonist: 4.4; hcDAF-12 act: 0.5; ssDAF-12 act: -1.5

What do the screens show for `CC(C)(C)Nc1nc2cc([N+](=O)[O-])ccc2o1`?
DAX1 inh-1: -0.5; DAX1 inh-2: 0.3; hgDAF12 agonist: 0.0; hcDAF-12 act: 0.4; ssDAF-12 act: -1.0

How did Cc1nn(-c2nc(-c3ccco3)cc(C(F)(F)F)n2)c(C)c1Br do in these assays?
DAX1 inh-1: 4.7*; DAX1 inh-2: -0.2; hgDAF12 agonist: -0.3; hcDAF-12 act: -2.2; ssDAF-12 act: -1.3

How did CCc1ccc2oc(-c3ccc(NC(C)=O)cc3)nc2c1 do in these assays?
DAX1 inh-1: 3.0; DAX1 inh-2: 1.8; hgDAF12 agonist: 10.8*; hcDAF-12 act: 5.8*; ssDAF-12 act: 1.1*

Results for C[C@@H]1CN([C@H](C)CO)C(=O)c2cc(NC(=O)Cc3cn(C)c4ccccc34)ccc2O[C@H]1CN(C)C(=O)Nc1ccc2c(c1)OCO2 ?
DAX1 inh-1: -0.4; DAX1 inh-2: 0.3; hgDAF12 agonist: 3.0; hcDAF-12 act: 6.2*; ssDAF-12 act: -0.6

Results for O=C(Nc1cccc2c1[nH]c(=O)c1ccccc12)C(F)(F)F ?
DAX1 inh-1: 3.4; DAX1 inh-2: 4.0*; hgDAF12 agonist: 6.4; hcDAF-12 act: -0.9; ssDAF-12 act: -0.7

What do the screens show for `COc1ccc(Cl)cc1N1C(=O)CC(Sc2ccccc2N)C1=O` (configuration not stated)?
DAX1 inh-1: 1.2; DAX1 inh-2: -0.5; hgDAF12 agonist: 3.1; hcDAF-12 act: -0.5; ssDAF-12 act: 1.6*

What do the screens show for `Cc1csc(NC(=O)c2cc(C)oc2C)n1`?
DAX1 inh-1: 0.8; DAX1 inh-2: 0.6; hgDAF12 agonist: 8.8; hcDAF-12 act: -0.2; ssDAF-12 act: 0.9*

Results for COc1cc(OC)c(C(=O)O/N=C(\N)c2ccc(C)cc2)cc1OC ?
DAX1 inh-1: -0.7; DAX1 inh-2: -0.1; hgDAF12 agonist: -0.7; hcDAF-12 act: -0.4; ssDAF-12 act: -1.5

What do the screens show for `Cc1ccc(C2=NN(CC(=O)NCc3cccs3)C(=O)CC2)cc1`?
DAX1 inh-1: 5.4*; DAX1 inh-2: -0.8; hgDAF12 agonist: -0.7; hcDAF-12 act: -1.1; ssDAF-12 act: -1.5

What do the screens show for `O=C(c1ccc(Oc2ccccc2)cc1)c1nc2c(n1O)CCCC2`?
DAX1 inh-1: 0.7; DAX1 inh-2: 0.8; hgDAF12 agonist: 1.6; hcDAF-12 act: -1.1; ssDAF-12 act: 1.2*

What do the screens show for `N/C(=N\OC(=O)c1cc(Cl)ccc1Cl)c1cccnc1`?
DAX1 inh-1: -0.5; DAX1 inh-2: 0.4; hgDAF12 agonist: 2.0; hcDAF-12 act: 6.3*; ssDAF-12 act: 0.7

Results for Cc1ccc(-c2cc(C(F)F)n3ncc(C(=O)N4CCCCC4c4cccnc4)c3n2)cc1 (configuration not stated) ?
DAX1 inh-1: 4.5*; DAX1 inh-2: 0.2; hgDAF12 agonist: -1.2; hcDAF-12 act: 5.7*; ssDAF-12 act: 0.9

Results for CC(=O)Nc1ccc(NC(=O)c2ccccc2Br)cc1 ?
DAX1 inh-2: 0.3; hgDAF12 agonist: -1.7; hcDAF-12 act: -0.8; ssDAF-12 act: -1.1

Results for O=C(CSc1nnc(-c2ccccn2)n1Cc1ccco1)Nc1ccc(Oc2ccccc2)cc1 ?
DAX1 inh-2: -0.4; hgDAF12 agonist: -0.4; hcDAF-12 act: -1.4; ssDAF-12 act: -1.8

How did Cc1ccc2nc(N3CCN(Cc4nnnn4C4CCCC4)CC3)c(C#N)cc2c1 do in these assays?
DAX1 inh-1: 5.7*; DAX1 inh-2: 0.8; hgDAF12 agonist: 4.7; hcDAF-12 act: -1.2; ssDAF-12 act: 0.1

What do the screens show for `COc1cc(N=Nc2ccccc2C(=O)O)ccc1O`?
DAX1 inh-1: -1.0; DAX1 inh-2: -0.1; hgDAF12 agonist: -2.3; hcDAF-12 act: -1.6; ssDAF-12 act: -1.5

Results for Oc1ccc2ccccc2c1C=NNc1ccccn1 ?
DAX1 inh-1: 0.5; DAX1 inh-2: -4.2; hgDAF12 agonist: 2.1; hcDAF-12 act: 6.0*; ssDAF-12 act: 2.0*

What do the screens show for `O=C1[C@@H](C2CC2)[C@@H]2c3ccccc3C=NN2[C@@H]2c3ccccc3C=NN12`?
DAX1 inh-2: -0.7; hgDAF12 agonist: -1.0; hcDAF-12 act: 0.5; ssDAF-12 act: -0.6

From PubChem
